hNpr1 antagonist – Natriuretic polypeptide receptor (hNpr1) antagonism - Primary qHTS; AID 1347048, 2019; Atrial natriuretic peptide receptor 1 (Homo sapiens), P16066; Potency, µM (titrated, usually from 46.3 µM), usual class: inhibitors; 76,000 tested, 1.6% active; HEK293 hNpr1 GloSensor cGMP, ANP-stimulated luminescence; calls by dose curve; also: nearly all actives have a fitted effect of over 60% in size
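HEK293 cells stably expressing human Npr1 and cGMP GloSensor pGS-40F, loaded 2 h with 2% GloSensor reagent, given compound 30 min at room temperature. Luminescence read before and 20 min after 0.1 nM hNppA.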
Luciferase inh – Firefly luciferase inhibition profiling of diverse chemical library using quantitative high-throughput screening. Luciferin 4-monooxygenase (Photinus pyralis), P08659. AID 1347043, 2019. purified P. pyralis luciferase, luminescence, biochemical. 76,000 tested, 2.5% active. Potency, µM (highest dose often 115 µM), usual class: inhibitors; also: nearly all actives have a fitted effect of over 65% in size
Target sequence (P08659 whole entry, looked up): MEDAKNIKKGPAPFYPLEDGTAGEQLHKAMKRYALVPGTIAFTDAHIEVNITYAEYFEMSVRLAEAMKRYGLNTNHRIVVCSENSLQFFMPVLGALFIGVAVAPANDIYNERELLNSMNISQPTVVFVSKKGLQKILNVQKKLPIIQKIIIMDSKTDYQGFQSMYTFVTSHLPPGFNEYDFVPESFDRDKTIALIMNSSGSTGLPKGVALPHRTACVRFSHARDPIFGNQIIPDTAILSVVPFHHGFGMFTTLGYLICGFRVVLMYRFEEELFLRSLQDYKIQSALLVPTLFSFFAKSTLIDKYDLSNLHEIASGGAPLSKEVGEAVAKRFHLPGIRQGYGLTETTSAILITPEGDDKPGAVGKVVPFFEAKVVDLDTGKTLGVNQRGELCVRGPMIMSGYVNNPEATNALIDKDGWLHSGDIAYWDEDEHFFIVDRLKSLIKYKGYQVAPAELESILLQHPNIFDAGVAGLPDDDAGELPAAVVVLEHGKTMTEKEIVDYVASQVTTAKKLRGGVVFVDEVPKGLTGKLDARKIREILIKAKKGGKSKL
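Luminescence read by CCD imaging after purified firefly luciferase (10nM final) was added to substrate buffer holding 10uM D-luciferin and 10uM ATP, pH 7.5, pre-dosed with compound.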
HEK cytotox – Cytotoxic Profiling in HEK 293 Cell Line of Diverse Libraries Using Quantitative High-Throughput Screening; HEK 293 viability, ATP luminescence (CellTiter-Glo), 48-72 h; Potency, µM (doses to about 115 µM), most hits filed as inhibitors; 94,000 tested, 6.6% active; also: nearly all actives have a fitted effect of over 60% in size
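HEK 293 seeded at 250 cells/well receive compound via pintool. After 48 or 72 hr at 37 degree Celsius, 5% CO2 and 95% humidity, CellTiter-Glo is dispensed and luminescence read following 10 min at room temperature.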
GPT2 inh – Primary qHTS assay for inhibitors of Glutamate pyruvate transaminase 2 (GPT2); Alanine aminotransferase 2 (Homo sapiens), Q8TD30; Recombinant GPT2, coupled pyruvate oxidase/HRP Amplex Red fluorescence; Potency, µM (highest dose often 57.7 µM), actives largely listed as inhibitors; 100,000 tested, 0.25% active; AID 1671188, 2021; also: nearly all actives have a fitted effect of over 60% in size
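Recombinant GPT2 (10ng/uL) with 250uM a-KG and 2mM L-alanine, 30 min at room temperature, in HEPES pH 7.5 buffer. Pyruvate detected by pyruvate oxidase/HRP/Amplex Red fluorescence after 30 min in the dark; AOA (50uM) as positive control.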
NIH3T3 tox – Cytotoxic Profiling in NIH 3T3 Cell Line of Diverse Libraries Using Quantitative High-Throughput Screening; NIH 3T3 viability, CellTiter-Glo ATP luminescence, 48-72 h; 94,000 tested, 4.3% active; AID 1345082, 2018; Potency, µM (top dose mostly 96.7 µM), usual class: inhibitors; also: nearly all actives have a fitted effect of over 55% in size
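Mouse fibroblast NIH 3T3 cells, 400 per well, received compound via pintool and were incubated for 48 or 72 hr prior to CellTiter-Glo ATP luminescence measurement.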
NPR1 antag cnf – Natriuretic polypeptide receptor (hNpr1) antagonism - Confirmation; shares compounds with hNpr1 antagonist; HEK293 hNpr1 cGMP GloSensor luminescence, ANP-stimulated; Potency, µM (titrated, usually from 57.6 µM), hits mostly inhibitors; 1,400 tested, 76% active; AID 1347044, 2019; calls by dose curve; also: nearly all actives have a fitted effect of over 70% in size
NPR2 antag – Natriuretic polypeptide receptor (hNpr2) antagonism - Subtype selectivity assay; shares compounds with hNpr1 antagonist; HEK293 hNpr2 GloSensor cGMP luminescence, CNP-stimulated; Potency, µM (series often up to 57.6 µM), hits mostly inhibitors; 1,400 tested, 67% active; AID 1347046, 2019; calls by dose curve; also: nearly all actives have a fitted effect of over 70% in size
FLuc counter – Natriuretic polypeptide receptor (hNpr1) antagonism - Confirmation firefly luciferase (FLuc) inhibition counterscreen; 1,400 tested, 0.7% active; shares compounds with hNpr1 antagonist; Potency, µM (top dose mostly 57.6 µM), actives largely listed as inhibitors; purified FLuc enzyme, luminescence, Km substrate
GloSensor cGMP – Natriuretic polypeptide receptor (hNpr1) antagonism - Counterscreen GloSensor control cell line; shares compounds with hNpr1 antagonist; HEK293 GloSensor cGMP, SNP-stimulated, luminescence; Potency, µM (series often up to 57.6 µM), hits mostly inhibitors; 1,400 tested, 69% active; AID 1347051, 2019; calls by dose curve; also: nearly all actives have a fitted effect of over 70% in size
Large screens that a line does not name were inactive (follow-up assays come after a bar, where shown). Hits are enriched below; roughly 10% of the tested compounds scored in any of these assays. Unless noted, calls follow the shape of the dose curve; as a rule, active = well fitted curve in the direction sought with a large enough effect; inconclusive = small, poorly fitted or top-dose-only effect, or another doubt; inactive = no such curve, though single readings can be large; an effect the other way counts as inactive or inconclusive.

O=C1COc2ccc(NCCOc3ccccc3)nc2CN1Cc1ccccc1F	hNpr1 antagonist 22µM, HEK cytotox inconclusive, NIH3T3 tox inconclusive | NPR1 antag cnf 31µM | NPR2 antag 35µM | FLuc counter inactive | GloSensor cGMP 31µM
COc1ccc(CNC(=O)N2CCC(Cc3ncc(C)n3C3CC3)C2)cc1 (centres undefined)	none (no result: hNpr1 antagonist, Luciferase inh)
CC1(C(=O)NCC2CC2)COCc2cnc(Nc3ccccc3)nc21 (centres undefined)	HEK cytotox inconclusive
Cc1ccc(C(=O)N[C@H]2CO[C@H]3[C@@H]2OC[C@@H]3Nc2nccc(-c3ccc(-c4ccccc4)cc3)n2)cc1	hNpr1 antagonist inconclusive, HEK cytotox 12.6µM | NPR1 antag cnf inconclusive | NPR2 antag inactive | FLuc counter inactive | GloSensor cGMP inactive
O=C(CCC1CCCN(S(=O)(=O)c2cccc(F)c2)C1)NC1CCCCC1 (centres undefined)	hNpr1 antagonist 15.8µM, HEK cytotox inconclusive, NIH3T3 tox inconclusive | NPR1 antag cnf 27.3µM | NPR2 antag 24.3µM | FLuc counter inactive | GloSensor cGMP 24.3µM
O=C(c1ccc2ncccc2c1)N1CCOC(c2ccc(Cl)c(Cl)c2)C1 (centres undefined)	hNpr1 antagonist inconclusive, HEK cytotox inconclusive, NIH3T3 tox inconclusive
CCOC(=O)C1CCN(C(=O)c2ccc3nnc(-c4ccc([S+](C)(=O)[O-])cc4)n3c2)CC1	none (no result: hNpr1 antagonist, Luciferase inh)
O=C1c2c(nc(COc3ccc4c(c3)OCO4)n2Cc2ccccc2)NCCN1CC1CCOCC1	HEK cytotox inconclusive
O=C(CN1CC2CC(C1)[C@H]1CCCC(=O)N1C2)NC1CCN(Cc2ccccc2)CC1 (some centres undefined)	none
O=C1c2cc(N3CCOCC3)nc(-c3cccc(F)c3)c2CN1Cc1ccccc1	hNpr1 antagonist inconclusive, HEK cytotox inconclusive, NIH3T3 tox inconclusive | NPR1 antag cnf 28µM | NPR2 antag inconclusive | FLuc counter inactive | GloSensor cGMP inconclusive
O=C1OCC2=C1C(c1ccc(Cl)cc1)NC(=O)N2CC(=O)N1CCC(Cc2ccccc2)CC1 (centres undefined)	hNpr1 antagonist 13µM, HEK cytotox 28µM, NIH3T3 tox inconclusive | NPR1 antag cnf 19µM | NPR2 antag 24µM | FLuc counter inactive | GloSensor cGMP 19µM
